This passage reports inhibition results from PubChem BioAssay AID449762 (Southern Research Specialized Biocontainment Screening …, 2010).

The term inhibition denotes the drop in the measured response relative to a control, in per cent.

Among all 330,000 compounds or so, about 1,900 (0.58%) were called active. About 4% were inconclusive and are not listed. A selection follows. Results with a measured potency or affinity are listed apart. Values without a mark were called inactive. No stated cut-off is given here; in the data, inconclusive means inhibition above about 70% without an active follow-up result; inactive means below that.

The test is described as follows: M. tuberculosis growth inhibition, HTS (AID 449762).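 Further: bacterial growth assessed after seven days of incubation.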 As to conditions: M. tuberculosis H37Rv growth inhibition, 7H9 media; at 25 µM; active compounds read high.
`OCC1(Cc2cccc(C(F)(F)F)c2)CCN(Cc2cc(F)cc(F)c2)CC1`: the inhibition is 14%.
In the case of `Cc1c(CN2CCC(CO)(Cc3ccccc3)CC2)c2ccccc2n1C`, the inhibition is -7.19%.
Consider `O=C(CN(C(=O)CCC(=O)Nc1nccs1)c1ccc(F)cc1)NCc1ccccc1`, for which the inhibition was -3.51%.
For `CCOC(=O)Cn1cc(-c2ccccc2)nn1` the value was -3.68%; for `O=c1cc(O)c2sc3nc(-c4ccccc4)cc(C(F)(F)F)c3c2[nH]1`, 5.22%; for `Cc1cc(C(F)(F)F)c2c(n1)sc1c(O)cc(=O)[nH]c12`, -2.51%.
For `COc1cc(/C=C2\SC(=S)N(N3CCOCC3)C2=O)cc(OC)c1OC` the value was 3.16%; for `Cc1ccc(C(C)C)c(OCC(=O)NS(=O)(=O)c2ccc(Cl)cc2)c1`, -3.31%.
`O=C(c1ccccc1)N1CCN2C(=O)c3ccccc3C12c1ccc(Cl)cc1` (stereo unspecified): the inhibition is 4.61%.
On to `Cc1ccc(C(=O)N2CCN3C(=O)c4ccccc4C23c2ccc(Cl)cc2)cc1` (stereo unspecified), for which the inhibition was 13.6%.
Under `COc1cccc(NC(=O)Nc2ccc(Br)cn2)c1` stands 4.97%; under `O=c1cc(CSCc2ccc(Cl)cc2)[nH]c(=O)[nH]1`, -3.47%.
`Cc1[nH][nH]c(=O)c1N=Nc1ccc(Cl)cc1`: the inhibition is -1.91%.
Take `CCCNC(=O)c1onc(CSc2ccc(Cl)cc2)c1C(=O)NCCOC`: the inhibition was -3.57%.
Under `Nn1c(SCc2ccc([N+](=O)[O-])cc2)nc2ccccc2c1=O` stands 16.5%; under `Nc1c(C(=O)OCC2CCCO2)c2nc3ccccc3nc2n1C1CCCCC1` (stereo unspecified), 1.24%.
In the case of `CCCCn1c(N)c(C(=O)OCC2CCCO2)c2nc3ccccc3nc21` (stereo unspecified), the inhibition is 15.8%.
Take `CCc1ccccc1N(CC(=O)NC1CCCCC1)C(=O)CNC(=O)c1ccco1`: the inhibition was 2.96%.
Under `O=C(NCc1ccco1)C1CCCN(c2ncnc3c2nc2n3CCCCC2)C1` (stereo unspecified) stands 1.1%; under `O=C(O)C1CCN(S(=O)(=O)c2cccc3nsnc23)CC1`, 0.03%.
On to `Cc1c(C(=O)NC(=S)NCC(C)C)oc2ccccc12`, for which the inhibition is -6.41%.
For `COc1ccccc1C1c2ccc3ccccc3c2Oc2ncn(CCCO)c(=N)c21` (stereo unspecified) the value was 5.41%; for `COc1ccc(C2c3ccc4ccccc4c3Oc3ncn(CCO)c(=N)c32)cc1OC` (stereo unspecified), 6.98%; for `COC(=O)Cn1c(C)nc([N+](=O)[O-])c1Br`, 0.3%.
Turning to `Cc1c(Br)c([N+](=O)[O-])nn1CC(=O)c1ccccc1`, the inhibition is -1.84%.
Turning to `Cc1ccc(S(=O)(=O)NC(Cc2ccc(Cl)cc2)C(=O)O)cc1` (stereo unspecified), the inhibition is 4.83%.
Under `COc1ccccc1-c1c(C)oc2c(CN3CCOCC3)c(O)ccc2c1=O` stands 0.75%; under `COc1ccc(Br)cc1/C=N/NC(=O)c1cc(OC)c(OC)c(OC)c1`, -3.85%.
As to `COc1cc(C(=O)N/N=C/c2ccsc2C)cc(OC)c1OC`, the inhibition was 17.9%.
For `Cc1ccc(CCNC(=O)C2CCN(S(=O)(=O)c3ccc4nc5c(c(C(=O)O)c4c3)CCCC5)CC2)cc1` the value was -1.27%; for `Cc1nc2ncnn2c(Nc2ccc3c(c2)OCCO3)c1C`, 6.9%; for `COc1ccc(NC(=O)COC(=O)CCC2CCCCC2)cc1`, 8.09%.
As to `COc1ccc(Cl)c2sc(N3CCN(C(=O)C4=COCCO4)CC3)nc12`, the inhibition was 35.6%.
Take `O=C(C1=COCCO1)N1CCN(c2nc3ccc([N+](=O)[O-])cc3s2)CC1`: the inhibition was 1.78%.
Under `COc1ccc(NC(=O)COC(=O)/C=C/c2ccccc2[N+](=O)[O-])cc1OC` stands 0.41%; under `Cc1sc2ncn(CC(=O)N3CCN(c4ccccn4)CC3)c(=O)c2c1S(=O)(=O)N1CCCCC1`, -2.75%; under `CN1CCN(CCCN2c3ccccc3Sc3ccc(S(=O)(=O)N(C)C)cc32)CC1`, 7.63%.
For `FC(F)(F)c1ccc2c(c1)N(CCCN1CCN(CCCl)CC1)c1ccccc1S2` the value was 4.41%.
With `CS(=O)(=O)c1ccc(Cl)c(NC(=O)C2CC(=O)N(Cc3ccco3)C2)c1` (stereo unspecified), the inhibition was 3.6%.
For `S=C(NC1CCCC1)N1CCN(c2ccccn2)CC1` the value was -3.07%; for `CC1=NN(C(=O)c2ccccc2)C(O)(c2ccc(Br)cc2)C1` (stereo unspecified), -3.64%; for `CC1=NN(C(=O)c2ccc(Cl)cc2)C(O)(c2ccccc2)C1` (stereo unspecified), 28%.
`Cc1cccc(NC(=O)CNC(=O)c2sc3ccccc3c2Cl)n1`: the inhibition is -2.76%.
As for `COc1ccc([C@@H]2CC=C(C(=O)O)[C@H](c3ccc(C(C)(C)C)cc3)N2S(=O)(=O)c2ccc(C)cc2)cc1OC`, the inhibition is 4.96%.
`CCS(=O)(=O)c1ccc2c(c1)N(S(C)(=O)=O)CC(C(=O)NC1CC1)O2` (stereo unspecified): the inhibition is 0.09%.
Under `On1c(-c2ccccc2)nc2ccccc21` stands 9.54%; under `O=C(O)Cn1c(=O)c(-c2ccccc2)nc2ccccc21`, -12.6%; under `N#Cc1ccccc1S(=O)(=O)N1CCN(CC(O)COc2ccccc2F)CC1` (stereo unspecified), 3.84%.
On to `N=C1C(c2ccccc2)=C(O)CN1c1cccc2ccccc12`, for which the inhibition is -2.85%.
`CCOc1ccc(/C=C2\SC(=S)N(N3C(=O)C4CC4C3=O)C2=O)cc1` (stereo unspecified): the inhibition is -8.07%.
For `CCNC(=S)Nc1ccc2cn[nH]c2c1`, the inhibition is -5.21%.
Under `CCc1ccc(NC(=S)Nc2ccc3cn[nH]c3c2)cc1` stands 32%.
Under `CCCCn1cnc2c(oc3ccccc32)c1=O` stands -0.57%; under `Nc1nn(S(=O)(=O)c2ccccc2)cc1-c1cccc([N+](=O)[O-])c1`, 1.89%.
For `CN(C)[C@@H]1C(=O)C(C(N)=O)=C(O)[C@@]2(O)C(=O)C3=C(O)c4c(O)ccc(Cl)c4[C@@](C)(O)[C@H]3C[C@@H]12` the value was 5.01%.
`CCOc1ccc(NC(=O)CCC(=O)Oc2ccc(C)cc2)cc1`: the inhibition was -3.3%.
For `O=C(COC(=O)Cc1ccsc1)Nc1ccccc1` the value was -4.1%; for `C=CCNC(=S)NNC(=O)c1csc(CC)c1`, -5.45%; for `Cc1ccc(NC(=O)C(C)N=C2NS(=O)(=O)c3ccccc32)cc1F` (stereo unspecified), 11%.
Under `CC(=O)N1CCN(c2ccc([N+](=O)[O-])cc2)CC1` stands -5.3%.
Under `CC(=O)N1CCN(c2ccc([N+](=O)[O-])c(-n3nc(C)cc3C)c2)CC1` stands 1.6%; under `CCOc1ccccc1OCC(=O)OCC(=O)c1c(N)n(CC(C)C)c(=O)n(C)c1=O`, 0.88%.
In the case of `CC(=O)OCC(=O)C1CCC2C3CC=C4CC(O)CCC4(C)C3CCC12C` (stereo unspecified), the inhibition was -10.9%.
For `CN(Cc1cccc(Cl)c1Cl)C(=O)c1cccc(S(=O)(=O)N2CCN(Cc3ccccc3)CC2)c1` the value was -12.3%; for `COc1cc(-c2c(C#N)c(=O)[nH]c3c2c(C)nn3-c2ccccc2)ccc1O`, 51.3%.
For `Cc1nn(-c2ccc(F)cc2)c2nc(N)c(C#N)c(-c3ccc(O)c(O)c3)c12` the value was 1.53%; for `O=C1c2ccc([N+](=O)[O-])cc2S(=O)(=O)N1Cc1ccccc1`, -6.93%; for `CCc1noc(C)c1C(=O)Nc1nc2ccc(F)cc2s1`, 68.5%.
As for `CCc1noc(C)c1C(=O)Nc1nc(-c2cc(C)ccc2C)c(C)s1`, the inhibition was -0.88%.
Under `CC(=NCc1cccnc1)C1=C(O)c2ccccc2C1=O` stands -1.08%.
`CC(=NCc1ccc2c(c1)OCO2)c1c(O)[nH]c(=O)[nH]c1=O`: the inhibition was -12.3%.
For the compound `CCn1c(=O)c2cc(C(=O)NCCC(C)C)sc2c2ccccc21`, the inhibition was 9.29%.
Under `O=C(Cn1nnc2ccccc21)c1cccc([N+](=O)[O-])c1` stands -4.83%; under `CN(C(=O)c1ccc(-c2ccccc2)cc1)C1CCCCC1`, 53.6%.
Turning to `CCOc1ccc(NS(=O)(=O)c2ccc(C(=O)N(C)CC(=O)Nc3ccc(C)cc3)cc2)cc1`, the inhibition was 56.7%.
Regarding `CCSc1ccc(-c2nn(-c3ccccc3)cc2/C=C(/C#N)C(=O)NCCCOC)cc1`, the inhibition is 6.88%.
In the case of `CCCSc1ccc(-c2nn(-c3ccccc3)cc2/C=C(/C#N)C(=O)NCCCOC)cc1`, the inhibition was -1.57%.
Under `O=C(N/N=C(/CC(=O)c1cccs1)C(F)(F)F)c1ccc(O)cc1` stands 33.1%.
In the case of `O=C(N/N=C(\CC(=O)c1cccs1)C(F)(F)F)c1cccnc1`, the inhibition is -1.08%.
Under `CC(C)Nc1nc(NC(C)C)nc(OCCOC(=O)c2ccccc2)n1` stands 2.84%; under `CCOC(=O)[C@@H]1[C@H]2COc3cc(OC)ccc3[C@H]2N2C(=O)N(c3ccc(C(F)(F)F)cc3)C(=O)[C@@]12C`, 6.64%; under `CCOC(=O)[C@@H]1[C@H]2COc3cc(OC)ccc3[C@@H]2N2C(=O)N(c3ccc(C(F)(F)F)cc3)C(=O)[C@]12C`, 1.49%.
Turning to `O=C(CC1SC(=O)N(c2ccccc2)C1=O)Nc1ccc(Cl)cc1` (stereo unspecified), the inhibition was -2.72%.
Regarding `O=C(NN=C1CCCC1)c1cccc(Br)c1`, the inhibition is 8.38%.
On to `O=C(N/N=C1\CCCc2ccccc21)c1cccc(Br)c1`, for which the inhibition was 17.8%.
Under `O=C(Nc1ccc(Nc2ccccc2)cc1)C1CC1` stands 0.68%.
With `O=C(Nc1ccc(N2CCOCC2)cc1)C1CC1`, the inhibition was -20.2%.
Under `CC(C)(C)c1ccc(OCCC(=O)NNC(=O)c2ccccc2)cc1` stands -10.6%; under `O=C(COc1ccc([N+](=O)[O-])cc1)N(Cc1cccs1)C1CCS(=O)(=O)C1` (stereo unspecified), -4.33%; under `COc1ccccc1N1CCN(S(=O)(=O)CCNC(=O)CC2CCCCC2)CC1`, -4.01%.
Under `COCCNC(=O)C(c1ccc(C)cc1)N(C(=O)C(=O)NC1CCCC1)c1ccc2c(c1)OCCO2` (stereo unspecified) stands 0.7%.
